According to PubChem BioAssay AID598 (SRMLSC, 2007):
Out of some 85,000 compounds screened, about 5,100 (6%) were called active. For the sample, actives were picked, then their nearest neighbours and some compounds at random. A number with no mark means an inactive call.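 How the source made its calls: active means viability at or below 40%; inactive means viability above 40%.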

Assay: H69AR cell viability reduction – human, 86K library, primary screen (AID 598);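 further: multidrug resistant small cell line overexpressing MRP-1 efflux transporter; 100% = mean luminescence of untreated control wells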
Conditions: H69AR lung tumor viability, ATP luminescence, 72 h; at 10 µM; hits give low values

Compound | viability
Cc1ccc(C2CC(=O)NC(SCC(=O)OCc3ccccc3)=C2C#N)o1 (configuration not stated) | 24.4% (active)
CCN1C(=O)/C(=C2\SC(N3CCCCC3)=NC2=O)c2ccccc21 | 67.4%
COc1ccc(-c2nn(-c3ccccc3)cc2C(=O)Nc2nccs2)cc1OC | 17.2% (active)
Fc1ccc(-n2c(Cc3ccccc3)nnc2SCc2nc(-c3ccc(Cl)cc3)no2)cc1 | 90.9%
CC/S(CC1CC1(Cl)Cl)=N\S(=O)(=O)c1ccc(C)cc1 (configuration not stated) | 76.7%
Cc1nnc(SC(C)C(=O)Nc2ccc(S(=O)(=O)NC3CCCCC3)cc2)s1 (configuration not stated) | 90.2%
COc1cc(CC(=O)NCc2cccs2)cc(OC)c1OC | 106%
CCNS(=O)(=O)c1ccc(NC(=O)Nc2cccc(C(F)(F)F)c2)cc1 | 9.94% (active)
CC(C)Cn1c(CN(Cc2ccccc2)Cc2ccccc2)nc2c1c(=O)n(C)c(=O)n2C | 61.6%
CSc1nc2ccc(S(=O)(=O)N3CCc4ccccc43)cc2s1 | 64.1%
CNC(=O)c1ccc2nc(NC(C)=O)sc2c1 | 99%
CCCn1c(SCC(=O)Nc2cccc(C(=O)OCC)c2)nnc1-c1ccoc1C | 78.9%
CCCCNC(=O)CSc1nccn1Cc1ccccc1 | 99.2%
Cc1nnc(NC(=O)CSc2nccn2-c2cccc(C)c2C)s1 | 29.5% (active)
Cc1cc(S(=O)(=O)NC2CCCCC2)ccc1OCC(=O)NCc1cccnc1 | 107%
COc1ccc(C(=O)N(Cc2ccc(N(C)C)cc2)C2CCS(=O)(=O)C2)cc1 (configuration not stated) | 80.1%
O=c1c(-c2ccc3c(c2)OCCO3)c(C(F)(F)F)oc2cc(O)cc(O)c12 | 39% (active)
CCOC(=O)N1CCN(S(=O)(=O)c2ccc(C(=O)Nc3ccc(F)cc3F)cc2)CC1 | 20.4% (active)
COc1ccc(NC(=O)CCN2CCCC2)c(OC)c1 | 94.6%
CCOc1cc2[nH]c(=S)n(CCN3CCCCC3C)c(=O)c2cc1OCC (configuration not stated) | 82.5%
Cc1cc(C)nc(-n2nc(C)cc2NC(=O)c2ccc(Br)o2)n1 | 36.5% (active)
O=C(CCc1ccccc1)NCc1cccnc1 | 97.5%
Cc1csc(NC(=O)CN2CCCCCC2)n1 | 95.1%
COc1ccc(N2CCN(C(=O)CCc3nc(-c4ccc(C)cc4)no3)CC2)cc1 | 98.4%
Cn1c(-c2ccco2)nc2cc3ccccc3cc21 | 37.4% (active)

Compound | viability
N#CC1=C(SCc2ccc(C#N)cc2)N=C(N)C(c2nc(-c3ccccc3)cs2)C12CCCCC2 (configuration not stated) | 56.8%
CCn1c(CC(=O)Nc2ccc(C)cc2)nnc1SCC(=O)Nc1nc(C)cs1 | 111%
CCCn1c(C(O)c2cc(OC)ccc2OC)nc2ccccc21 (configuration not stated) | 95.3%
O=S(=O)(Cc1cc(Sc2ccccc2)nc(-c2ccccc2)n1)c1ccccc1 | 84.3%
Cc1cccc(C)c1OC(=O)CSc1nnc(-c2ccccc2)o1 | 98.4%
CN1CCN(CCCNC(=O)c2cc3c(=O)oc4ccccc4c3s2)CC1 | 87.3%
Cc1cc2nnc(SCC(=O)N3CCN(c4ccccc4)CC3)n2c(N)n1 | 64.4%
CCN(c1ccccc1)S(=O)(=O)c1cccc(C(=O)O)c1 | 103%
Cc1cc(C)n(-c2nc(SCC(=O)N3CCCC3)c3c4c(sc3n2)CCCC4)n1 | 57.6%
CCN(CC)CC(=O)c1c[nH]c2ccc(OC)cc12 | 77.2%
c1ccc(-c2noc(-c3cccs3)n2)nc1 | 70.6%
O=c1c2ccccc2nc(N/N=C/c2ccccc2)n1O | 46.3%
CSc1nc(C)cc(SC(C(C)=O)C(=O)Nc2ccccc2)n1 (configuration not stated) | 100%
CCOc1cc(C(=O)Nc2c(C)ccc3nsnc23)cc(OCC)c1OCC | 78.3%
O=C(CCCn1c(SCC(=O)c2ccc(F)cc2)nc2ccccc2c1=O)NCc1ccco1 | 58.2%
COc1cc2c(cc1OC)CN(C(=O)c1cc(=O)c3ccccc3o1)CC2 | 18.1% (active)
Cc1cc(N/C=C\C(=O)c2ccc(Cl)c(Cl)c2)no1 | 84.8%
Cc1cccc(NC(=O)c2sc3nc4c(c(-c5ccco5)c3c2N)CCC4)c1 | 78.6%
COc1ccc2c(c1)CCc1c(C(=O)N3CCc4ccccc4C3)noc1-2 | 94.9%
Cc1nc2ccc(C(=O)N3CCN(c4ccccc4)CC3)cc2s1 | 91.5%
Clc1ccc(COn2c(-c3ccc(Cl)cc3Cl)nc3ncccc32)cc1 | 56.5%
CCc1nnc(NC(=O)CSc2nc3ccccc3c(=O)n2CCCOC)s1 | 64.5%
Clc1ccc(Nc2nc(-c3cccs3)cs2)nc1 | 31.8% (active)
CC(=O)Nc1ccc(NC(=O)c2sc3nc4c(c(-c5ccc(C)cc5)c3c2N)CCC4)cc1 | 30.2% (active)
CCOC(=O)N1CCN(C(=O)c2ccc(CN(c3ccc(C)c(C)c3)S(C)(=O)=O)cc2)CC1 | 70.5%

Compound | viability
CN(C)c1ccnc2sc3c(=O)n(-c4ccc(Cl)cc4)cnc3c12 | 80.8%
CCOC(=O)C1=C(CN2CCc3ccccc32)NC(=O)NC1c1ccc(Cl)cc1 (configuration not stated) | 48.1%
COCCn1c(C)cc(C2=NNC(=Nc3ccc(F)cc3)SC2)c1C | 88.2%
COc1c(F)c(F)c(C(=O)O)c(Nc2ccccc2C)c1F | 98.5%
CCCCCCc1cc2cc(-c3nnc(-c4ccccc4)o3)c(=O)oc2cc1O | 9.42% (active)
O=C(CCS(=O)(=O)c1ccccc1)Nc1nc2c(s1)CCCC2 | 17.5% (active)
Cc1ccccc1NC(=O)c1cnn(-c2ccccc2)c1NC(=O)c1ccco1 | 84.4%
CCOC(=O)c1cc2ccccc2nc1C | 101%
Cc1cccc(Cn2c(N3CCN(c4ccccc4)CC3)nc3c2c(=O)n(C)c(=O)n3C)c1 | 72.4%
Cc1ccc(S(=O)(=O)N2CC(=O)Nc3ccccc32)cc1C | 102%
C1=C(CCNc2ncnc3c2cnn3-c2ccccc2)CCCC1 | 77%
COc1ccc(C2=NO[C@@H]3C(=O)N(Cc4ccccc4)C(=O)[C@H]23)cc1OC | 95.8%
COc1ccc(NC(=O)Nc2ccc3nc(C)c(C)nc3c2)cc1 | 90.7%
Oc1c(C(c2ccccn2)N2CCOCC2)ccc2cccnc12 (configuration not stated) | 79.3%
O=C(/C=C/NNC(=O)c1cccc(Br)c1)c1ccccc1 | 61.5%
CCOC(=O)/C(C#N)=C\c1c(C)cc(C)c(COC(C)=O)c1C | 95.1%
O=c1c2ccccc2nnn1CSc1nc2sc3c(c2c(=O)n1CC1CCCO1)CCC3 (configuration not stated) | 54.9%
Cc1cccc(N2CCN(C(=O)c3cnn4c(C(F)F)cc(-c5ccccc5)nc34)CC2)c1C | 28.9% (active)
Cc1ccc(NC(=O)CSCC(=O)N2CCOCC2)cc1 | 93.9%
COc1cccc(C(=O)c2cc3ccc(O)cc3oc2=O)c1 | 68.4%
CCCC(=O)Nc1ccc(C(=O)NCCCn2ccnc2)cc1 | 15.8% (active)
Cc1ccc(S(=O)(=O)/N=C(\CN2CCOCC2)N2CCOCC2)cc1 | 96.2%
CCOc1ccc(Nc2oc(Cc3ccccc3)nc2C#N)cc1 | 78%
CCCCOc1ccc(C(=O)NCc2ccncc2)cc1 | 78.5%
CCS(=O)(=O)c1ccc2oc(SCC(=O)N3c4ccccc4CC3C)nc2c1 (configuration not stated) | 63.3%

Compound | viability
O=C(Nc1ncc2c(n1)CC(c1ccco1)CC2=O)c1ccc(Cl)cc1 (configuration not stated) | 80.7%
Nc1c(-c2ccc(F)cc2)cnn1C1CCS(=O)(=O)C1 (configuration not stated) | 98%
CCN1CCc2c(C#N)c(NCc3ccccc3)nc(NCCO)c2C1 | 62.2%
CN1CCN(CC(=O)Nc2sc3c(c2C#N)CCC(C(C)(C)C)C3)CC1 (configuration not stated) | 2.42% (active)
Cc1ccccc1CSCCNC(=O)c1ccc(Cl)c(S(=O)(=O)N2CCOCC2)c1 | 24.7% (active)
CCCCCOC(=O)c1ccc(N2C(=O)C3C4C=CC(C4)C3C2=O)cc1 (configuration not stated) | 95.1%
CCC(=O)Nc1ccc(C(=O)Nc2cccc(OC)c2)cc1 | 64.6%
CCc1ccc(CNC(=O)CCc2nc(-c3cccs3)no2)cc1 | 98.2%
COC(=O)c1nc2ccccc2s1 | 86.8%
COC(=O)C1=C(Nc2ccc(OC)cc2)C=C(C)C(C(=O)OC)C1c1ccc(C)cc1 (configuration not stated) | 55.6%
Cc1nn(C)cc1CNC(=O)Nc1ccc(Cl)cc1 | 90.8%
COc1nc(NC2CCCCC2)nc(N2CCCCCC2)n1 | 61.9%
CCOc1c(Br)cc(/C=C2\C(=O)N(CCC#N)N=C2C)cc1OC | 26.2% (active)
O=C(Nc1ccc(Cl)cn1)Nc1cccs1 | 98.4%
Nc1c(C(=O)NCc2ccccc2)nnn1Cc1cccc(Cl)c1 | 26.7% (active)
O=C(NCc1ccccc1)C1CCCN(S(=O)(=O)c2cccs2)C1 (configuration not stated) | 95.6%
CCOC(=O)c1sc(C)c2c1NC(C)(c1cccc3ccccc13)NC2=O (configuration not stated) | 103%
Cc1cc(C)c2c(n1)nn1c(-n3ccnc3)cc(C)nc21 | 74.5%
COc1ccc(-c2nnc(SC(=O)N3c4ccccc4Sc4ccccc43)o2)cc1 | 4.55% (active)
Cc1cc(C)cc(N(CC(=O)N2CC=C(c3ccccc3)CC2)S(=O)(=O)c2c(C)noc2C)c1 | 22.6% (active)
COc1ccc(C2=CC(c3cccc(OC)c3)n3nnnc3N2)cc1 (configuration not stated) | 11.4% (active)
C/C=C/C(=O)Nc1nnc(C(C)C)s1 | 96.5%
